Compound activity from PubChem BioAssay.
DAX1 inh: blocks DAX1 repression of SF-1 activated StAR promoter. HEK293T StAR-luciferase reporter, SF-1/DAX-1 repression relief. inhibition, % at 6.8 µM. 370,000 tested, 1.1% active;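 active = inhibition above the mean over all tested compounds plus 3 SD, cut at about 3.6% in these data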;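 note: 0% = DAX-1 cells with DMSO and 100% = cells lacking DAX-1 with DMSO; higher inhibition means more luminescence from relief of DAX-1 repression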
hcDAF12 agonist: activators of H. contortus DAF-12 nuclear receptor | AID 652067 | 370,000 tested, 1.4% active | HEK293 hcDAF-12 lit1-tk-luc reporter, luminescence; 0% DMSO, 100% Δ7-dafachronic acid | activation, % at 6.8 µM;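 active = activation above the mean of all tested compounds plus 3 SD, cut at about 5.5% in these data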;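 note: 100% = response to 3 µM Δ7-dafachronic acid high control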
SMARCA2 activ: activators of SMARCA2 function; AID 652017; activation, % at 9.1 µM; 370,000 tested, 1% active; MG213 cells, MMTV-luciferase reporter, dexamethasone, overnight; in the data active = activation above about 7.8%;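 note: 0% = vehicle wells and 100% = reference activator wells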
ssDAF12 agonist: S. stercoralis DAF-12 activation, primary screen; HEK293 ssDAF-12/GRIP1 lit1-tk-luc reporter, luminescence; % of 3 µM dafachronic acid response; activation, % at 6.8 µM; 370,000 tested, 1% active; AID 652126;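 active = activation above the mean over all tested compounds plus 3 SD, cut at about 0.9% in these data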;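 note: 0% = DMSO-only wells and 100% = 3 µM delta7-dafachronic acid wells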
hgDAF-12 ag: agonists of H. glycines DAF-12 nuclear receptor | HEK293 GAL4-hgDAF12 UAS-luciferase reporter, agonist luminescence; normalized to butyrate control | activation, % at 6.8 µM | 370,000 tested, 1.8% active;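 active = activation above a cutoff set at the mean of all screened compounds plus 3 SD, cut at about 10% in these data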;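 note: 0% = DMSO wells and 100% = sodium butyrate wells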
An asterisk follows results filed as active; nt = no result given. An excerpt weighted towards active compounds, which were near 4.2% of everything screened.

SMILES	DAX1 inh	hcDAF12 agonist	SMARCA2 activ	ssDAF12 agonist	hgDAF-12 ag
O=C(CSc1nc2ccsc2c(=O)n1NC(=O)c1ccccc1)Nc1nccs1	1	1	4	0	11*
COC(=O)C[C@@H]1CC[C@@H]2[C@H](COc3ccc(NC(=O)c4cccc(OC)c4)cc3C(=O)N2C)O1	0	-1	-2	-1	-2
CN(C)/C=N/c1nc(-c2ccc3c(c2)OCO3)cs1	3	2	4	-1	11*
C/C(=N/NC(=O)c1ccccn1)c1ccc(O)cc1	5.1*	3	4	0	13*
O=C(O)Cn1cc(/C=C/[N+](=O)[O-])c2ccccc21	1	4	3	0.9*	3
Cc1ccc(NC(=O)COC(=O)CN2C(=O)C3CCCCC3C2=O)cc1S(=O)(=O)N1CCOCC1 (stereo not drawn)	0	2	-1	-2	-3
CN1N=C2c3ccccc3CCCC2C1c1ccc(F)cc1 (stereo not drawn)	0	5.6*	-1	0	2
CCOC(=O)N1CCN(C(=O)c2cc(-c3ccc(OCC)cc3)nc3ccccc23)CC1	-1	1	0	-1	12*
Cc1ccc(NC(=O)c2ccc(OC(=O)COc3ccc(Cl)c(C)c3)cc2)cc1	3	4	2	0	13*
CCOC(=O)C1C(C(=O)OCC)C2C(=O)C3C(C(=O)OCC)C(C(=O)OCC)C3C(=O)C12 (stereo not drawn)	0	0	0	-1	-2
COC(=O)C1CN(Cc2cn(Cc3ccc(Cl)cc3)nn2)CCS(=O)(=O)N1Cc1ccc(Cl)cc1 (stereo not drawn)	-2	-4	-6	-2	-5
Cc1cccc(-c2noc(Cc3ccccc3)n2)c1	2	1	5	-2	3
O=C(c1ccco1)N1CCCC(Nc2ccc3c(c2)OCCO3)C1 (stereo not drawn)	2	6.3*	4	0	2
Cc1ccc(NC(=O)Cc2ccc(OC(F)F)cc2)c(S(=O)(=O)N2CCOCC2)c1	-2	0	-5	-2	-2
CC1(c2cccc(Br)c2)NC(=O)N(CC(=O)Nc2cccnc2Cl)C1=O (stereo not drawn)	3.7*	1	-3	-1	1
CCn1cc(/C=C/C(=O)c2ccc(O)cc2)c(C)n1	3	5	7	0	15*
O=C(NCCCN1CCN(c2ccc(F)cc2)CC1)Nc1ccc(Cl)cc1	0	-2	-5	-1	2
COC(=O)[C@]12C[C@H](CC(=O)N3CCN(C(=O)c4ccco4)CC3)C(=O)N(Cc3cccc4ccccc34)C1=C[C@H](C1CCCC1)O[C@@H]2C	-1	-1	-2	-1	-4
Cc1nc([N+](=O)[O-])cn1CC(Cl)Cn1cc([N+](=O)[O-])nc1C	-1	1	1	-1	0
CCN(CC)c1ccc(NC(=O)c2ccco2)cc1	4.1*	4	4	0	13*
Cc1ccc(OCCOc2c(Cl)cc(Cl)cc2Cl)c([N+](=O)[O-])n1	nt	2	nt	-1	8
Cc1nc(SCc2ccccc2)nc2c1CCC2	3	0	3	0	11*
COc1ccc(Nc2c(-c3ccc(F)cc3)nc3nc(C)cc(C)n23)cc1	0	0	6	-1	8
Cc1ccc(NC(=S)NC(=O)c2ccccc2)cc1NC(=S)NC(=O)c1ccccc1	1	6.2*	3	-1	10
Cc1cc(Br)ccc1SCC(=O)OC/C(O)=C(\C#N)c1nc2ccccc2[nH]1	-1	3	1	1.1*	6
SMILES	DAX1 inh	hcDAF12 agonist	SMARCA2 activ	ssDAF12 agonist	hgDAF-12 ag
CCCC(=O)NNC(=O)c1ccoc1C	0	-1	-3	-1	2
CC(C)(C)OC(=O)N/N=C\c1ccc(OC(=O)c2ccco2)cc1	2	6.2*	4	0	11*
Cc1cccc(C)c1NC(=O)C(c1cccc([N+](=O)[O-])c1)N(C)C(=O)c1ccccn1 (stereo not drawn)	-1	-1	1	1.0*	-2
O=C(COc1ccc(Br)cc1Br)NC(=O)NC1CCCC1	4.0*	5	6	0	7
CC(=O)CCc1oc2ccc(C)cc2c1Cc1ccccc1	0	6.5*	1	1.6*	5
CC(C)Cn1c(=O)c2sccc2n2c(CCCC(=O)N3CCC(N4CCCCC4)CC3)nnc12	1	-1	-1	-1	3
CC1CCC2(CC1)CCC2NCc1ccc(Cl)cc1 (stereo not drawn)	nt	1	nt	-2	-2
O=C(/C=C/c1ccc(F)cc1)NC(=S)NNC(=O)[C@H]1C[C@@H]1c1ccccc1	3.6*	0	1	0	6
Cc1ccc(-c2cc(C(=O)NN=Cc3ccccc3OCC(=O)O)[nH]n2)cc1	0	2	-2	-1	4
O=C(Cc1cccs1)N/N=C/C=C\c1ccco1	0	0	6	-1	-1
COC(=O)[C@]12C[C@H](CC(=O)NCC34CC5CC(CC(C5)C3)C4)C(=O)N(Cc3ccccc3)C1=C[C@H](COCc1ccccc1)O[C@@H]2C	1	-3	3	-2	0
O=C(CN1CCOc2ccccc21)NCc1ccccc1	0	5.8*	-2	0	1
Cc1cc(C)n(CC(C)NC(=O)CCc2nnc(CCc3ccccc3)o2)n1 (stereo not drawn)	-1	-1	0	-1	1
CCc1nc2ccc(C(=O)N3CCN(S(=O)(=O)CC)CC3)cn2c1N(CC)Cc1cccc(Br)c1	-1	-2	-2	-2	-3
CCn1cnc2sc(C(=O)Nc3ccc4c(c3)OCO4)c(C)c2c1=O	1	1	5	0	13*
Cn1ccnc1SCc1cn2ccccc2n1	1	3	7	-1	6
Cc1ccc(C(=O)Nc2cc(C(F)(F)F)ccc2-n2cncn2)o1	-1	0	0	-1	-3
CCCN1CCN(CC(=O)Nc2nc3ccccc3s2)CC1	0	6	-1	1.2*	2
CCC(=O)Nc1cccc(NC(=S)NC(=O)c2ccccc2)c1	1	3	6	-1	13*
COc1cccc(N=NC2C(=O)N(C(N)=S)N=C2C)c1 (stereo not drawn)	1	2	0	-1	4
CC(=O)n1c2c(c3ccccc31)OC(N)=C(C#N)C2c1ccc(C(C)C)cc1 (stereo not drawn)	0	5.6*	-2	-1	-1
O=S(=O)(Nc1cccc(-c2ccc(N3CCCCCC3)nn2)c1)c1ccccc1Cl	1	-2	-1	-1	3
CCOC(=O)c1ccc2nc(C)c(C)nc2c1	0	5.6*	0	-1	4
COc1cc(-c2nc3ccccc3c(=O)n2N)cc(OC)c1OC	-1	-1	3	5.7*	3
CCN(CC)CCNC(=O)c1cc2c(-c3cccc(OC)c3)nn(C)c2s1	1	5	0	1.2*	4
O=C(Cn1nnc(-c2ccncc2)n1)Nc1ccc(F)cc1F	-2	-2	-5	-1	-2
COC(=O)c1scc(C)c1N/N=C(\C)c1ccc(F)cc1F	0	5.8*	1	0	0
